Source: PubChem (several laboratories)
PABP polyA inh: PABP poly(A) RNA binding inhibitors, primary screen, biochemical, fluorescence polarization, uHTS; Polyadenylate-binding protein 1 (Homo sapiens), P11940; calls only at 35 µM; 290,000 compounds, 1% hits;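 note: calls also rest on retests at 20 µM and on dose response follow-up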
PABP1 MLLE inh: inhibitors of PABP1 MLLE–PAM2 peptide binding, primary screen, biochemical, fluorescence polarization, FITC-PAM2, GST-MLLE | Polyadenylate-binding protein 1 (Homo sapiens), P11940 | inhibition, % at 20 µM | 360,000 compounds, 0.36% hits; in the data active = inhibition above about 35%, passing the limit was not always enough;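 note: plate controls were DMSO wells with GST-MLLE for no effect and wells lacking GST-MLLE protein for full effect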
eIF4H inh: human eIF4H binding inhibitors, primary screen, translation initiation inhibitor project, biochemical, uHTS, fluorescence polarization | eIF4H fluorescence polarization binding assay | inhibition, % at 35 µM | 290,000 compounds, 0.94% hits;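 note: calls also rest on retests at 20 µM and on dose response follow-up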
PERK inhibitor: block of dimerizer-induced PERK translation repression, primary screen, PERK inhibitor project, CHO PERK-DD cells, SEAP luminescence, HTS | CHO PERK-DD fusion, SEAP luminescence translation reporter | 220,000 compounds, 0.17% hits | inhibition, % at 5.6 µM | AID 1416, 2008;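 active = inhibition above the mean inhibition of all tested compounds plus 3 SD, set separately per screening campaign, cut at about 2.9% in these data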;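 note: PERK kinase domain activated by AP20187 dimerizer at 100 nM; 0% = DMSO with dimerizer and 100% = rapamycin at 8.4 µM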
eIF4E 4G PPI: eIF4E–eIF4G protein interaction inhibitors, primary screen, biochemical, uHTS, TR-FRET, eIF4GI fragment | TR-FRET eIF4E-eIF4GI(517-606) binding, 2 h | Eukaryotic translation initiation factor 4E (Mus musculus) + Eukaryotic translation … | inhibition, % at 21.7 µM | 220,000 compounds, 0.37% hits;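 active = inhibition above about 30%, limit read from the data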;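 note: 0% = full FRET control wells and 100% = background wells lacking eIF4GI fragment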
* = called active by the depositor; [ ] = dose if it differs, or a comment. Most compounds without a hit are left out; they make up all but 1.6% or so of the library. Unless noted, the rule behind the calls is not given here.

How did O=C(Cn1nnc(-c2cc(C(F)(F)F)cc(C(F)(F)F)c2)n1)NNC(=S)Nc1ccc(Cl)cc1 do in these assays?
PABP polyA inh: inactive; PABP1 MLLE inh: 41*; eIF4H inh: 14; PERK inhibitor: 1; eIF4E 4G PPI: 4

How did CC1(C(=O)NC(=S)N(CCC#N)c2ccccc2)CC1(Cl)Cl (centres undefined) do in these assays?
PABP polyA inh: inactive; PABP1 MLLE inh: 47*; eIF4H inh: 4; PERK inhibitor: 2; eIF4E 4G PPI: 1

How did CC(C)N(C(=O)[C@H]1CC(CC(=O)NCc2cccc(C(F)(F)F)c2)C(=O)N2CCc3c([nH]c4ccccc34)[C@]12C)C(C)C (some centres undefined) do in these assays?
PABP1 MLLE inh: 7

How did CCNC(=O)C1(C)CCCN(C(=O)/C=C/c2ccccc2)C1 (centres undefined) do in these assays?
PABP1 MLLE inh: -6

How did CCc1c(C)sc2nc3c(C(=O)N4CCOCC4)cc(C(=O)c4cc(F)ccc4O)cn3c(=O)c12 do in these assays?
PABP polyA inh: inactive; PABP1 MLLE inh: -48; eIF4H inh: -4; PERK inhibitor: 1; eIF4E 4G PPI: -1

Results for Cn1c(=O)c2ccccc2n(Cc2ccccc2Cl)c1=O ?
PABP polyA inh: inactive; PABP1 MLLE inh: -13; eIF4H inh: 3

What do the screens show for `CCOC(=O)c1c(C)[nH]c(C(=O)CN2CC(C)OC(C)C2)c1C` (centres undefined)?
PABP polyA inh: inactive; PABP1 MLLE inh: 0; eIF4H inh: 0; PERK inhibitor: 0; eIF4E 4G PPI: -4

How did O=S(=O)(O)c1cc(O)c2c(O)c(N=Nc3cc(Cl)ccc3O)c(S(=O)(=O)O)cc2c1 do in these assays?
PABP polyA inh: active; PABP1 MLLE inh: 4; eIF4H inh: 80*

What do the screens show for `Cc1ccc2c(c1)sc(C)[n+]2CCCS(=O)(=O)[O-]`?
PABP polyA inh: inactive; PABP1 MLLE inh: 48*; eIF4H inh: 1; PERK inhibitor: 0; eIF4E 4G PPI: -4

What do the screens show for `C[C@H](CO)N1C[C@H](C)[C@@H](CN(C)S(=O)(=O)c2cccs2)Oc2c(NS(=O)(=O)c3ccccc3)cccc2C1=O`?
PABP1 MLLE inh: -6

What do the screens show for `Cc1ccc(-n2nc3ccc(N)cc3n2)cc1Cl`?
PABP polyA inh: inactive; PABP1 MLLE inh: -2; eIF4H inh: 33

Results for CCOC(=O)C1=C[C@@H](c2ccccc2)N(S(=O)(=O)c2ccc(C)cc2)[C@H]1c1cccc(Cl)c1 ?
PABP1 MLLE inh: 6

What do the screens show for `CC(C)n1nnnc1-c1cc(Cl)cc(Cl)c1`?
PABP polyA inh: inactive; PABP1 MLLE inh: 13; eIF4H inh: -6; PERK inhibitor: 3.5*; eIF4E 4G PPI: -4

Results for Cc1ccc(-n2c(N)c(C(N)=O)sc2=S)cc1 ?
PABP polyA inh: inactive; PABP1 MLLE inh: 32; eIF4H inh: 7; PERK inhibitor: -1; eIF4E 4G PPI: 34*[fluorescence artefact?]

Results for O=C(O)Cn1nnc(-c2cccs2)n1 ?
PABP polyA inh: inactive; PABP1 MLLE inh: 7; eIF4H inh: -3; PERK inhibitor: 1; eIF4E 4G PPI: -3

How did Cc1cc(C)c(S(=O)(=O)N2CCN(CCN3C(=O)c4cccc5cccc(c45)C3=O)CC2)cc1[N+](=O)[O-] do in these assays?
PABP polyA inh: inactive; eIF4H inh: 9; PERK inhibitor: 0; eIF4E 4G PPI: -1

What do the screens show for `O=C(NNC(=O)c1ccncc1)Nc1ccc([N+](=O)[O-])cc1`?
PABP polyA inh: active; PABP1 MLLE inh: -8; eIF4H inh: -1; PERK inhibitor: 0; eIF4E 4G PPI: -2

How did Cc1cccc(CSc2nc3ccccc3c(=O)n2C)c1 do in these assays?
PABP1 MLLE inh: 1

Results for CC1=C(C(=O)O)N2C(=O)C(NC(=O)c3ccccc3Cl)C2SC1 (centres undefined) ?
PABP polyA inh: inactive; PABP1 MLLE inh: 26; eIF4H inh: -2

How did Cc1cc(Br)cn2ccnc12 do in these assays?
PABP polyA inh: inactive; PABP1 MLLE inh: -6; eIF4H inh: 2; PERK inhibitor: 3.0*; eIF4E 4G PPI: 5

Results for Cc1cc2c(cc1S(=O)(=O)C(C)CC(=O)NCc1ccco1)OCC(=O)N2 (centres undefined) ?
PABP polyA inh: inactive; PABP1 MLLE inh: 8; eIF4H inh: 3

Results for CCOC(=O)N1CCN(c2nc3ccccc3nc2C(C#N)C(=O)NCCc2ccccc2)CC1 (centres undefined) ?
PABP polyA inh: active; PABP1 MLLE inh: -6; eIF4H inh: 46; PERK inhibitor: 0; eIF4E 4G PPI: 2

How did CC1(C)CC(=O)c2ccc(OCc3ccc([N+](=O)[O-])cc3)cc2O1 do in these assays?
PABP polyA inh: inactive; PABP1 MLLE inh: -6; eIF4H inh: -6; PERK inhibitor: 0; eIF4E 4G PPI: 34*

Results for CC(=O)c1cc(O)c2ccccc2c1O ?
PABP polyA inh: inactive; PABP1 MLLE inh: 41*; eIF4H inh: 13; PERK inhibitor: 0; eIF4E 4G PPI: 21

Results for Cc1onc(-c2c(F)cccc2Cl)c1C(=O)NC(=S)NC1CCS(=O)(=O)C1 (centres undefined) ?
PABP polyA inh: inactive; PABP1 MLLE inh: 47*; eIF4H inh: -8; PERK inhibitor: 1; eIF4E 4G PPI: 1

How did NC(=O)COC(=O)c1ccccc1SCC(=O)NC1CCCCCC1 do in these assays?
PABP polyA inh: inactive; PABP1 MLLE inh: 0; eIF4H inh: -8; PERK inhibitor: 1; eIF4E 4G PPI: 3

What do the screens show for `CCC1(c2ccccc2)NC(=O)N(CC(=O)NNC(=O)COc2ccc(Cl)cc2C)C1=O` (centres undefined)?
PABP1 MLLE inh: 14

Results for Cc1ccc(-n2nc3c(c2NC(=O)c2ccc(F)c(F)c2)CS(=O)(=O)C3)cc1 ?
PABP polyA inh: inactive; PABP1 MLLE inh: -6; eIF4H inh: -14

What do the screens show for `Cc1ccccc1CC1CCN(CCCNC(=O)Nc2ccccc2)CC1`?
PABP polyA inh: inactive; PABP1 MLLE inh: 2; eIF4H inh: -11

What do the screens show for `COc1ccccc1-n1nnnc1SC(C)C(=O)NC1CCCC1` (centres undefined)?
PABP1 MLLE inh: -12

What do the screens show for `CCOc1ccc(NC(=O)CN(C)C(=O)CSC(C)C(=O)Nc2cc(C)on2)cc1OCC` (centres undefined)?
PABP polyA inh: active; PABP1 MLLE inh: -5; eIF4H inh: 35

Results for CCC(=O)NC(=S)Nc1cc(C(=O)O)ccc1OC ?
PABP polyA inh: inactive; PABP1 MLLE inh: 6; eIF4H inh: -4; PERK inhibitor: 1; eIF4E 4G PPI: 1

Results for COc1ccc(C(=O)OCCc2ccc(O)cc2)cc1 ?
PABP polyA inh: inactive; PABP1 MLLE inh: 16; eIF4H inh: 7; PERK inhibitor: -1; eIF4E 4G PPI: 8

Results for CCCN(CC(=O)Nc1ccc(C(C)=O)cc1)CC(=O)Nc1ccccc1C ?
PABP polyA inh: active; PABP1 MLLE inh: -21; eIF4H inh: inconclusive; PERK inhibitor: -1; eIF4E 4G PPI: 2
